Inconclusive results are not listed.

A short description of one test: qHTS Assay for Lipid Storage Modulators (AID 1519). The following applies: Drosophila S3 cells, BODIPY lipid droplet/cell ratio, laser cytometry; measured here: cell count channel max response; cells loaded with oleic acid. In a few lines:
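Cells seeded at 5,000 per well were treated with compounds over a concentration series and loaded with oleic acid (400 uM, as added). Lipid droplet fluorescence (488 nm excitation, 500-530 nm channel) was read by laser-scanning cytometry and normalized to 20 uM Triacsin C.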
(In general: Quantitative high-throughput screening tests each substance at several concentrations.)
`FC(F)(F)c1ccccc1-c1cc(NCc2ccccc2)ncn1`: the max response is 14.8%.

As to `Cc1nc2cnc(N(C)C)nc2n(C[C@H]2CCCO2)c1=O`, the max response is 10.5%.

Take `O=c1c(CCc2ccccc2)nc2cnc(N3CCOCC3)nc2n1Cc1cccs1`: the max response is 7.22%.

`Cn1c(=O)c(-c2cc(F)cc(F)c2)nc2cnc(N3CCOCC3)nc21`: the max response amounted to 16.8%.

In the case of `O=c1cnc2cnc(N3CCOCC3)nc2n1CCc1ccccc1`, the max response stood at 1.44%.

`Cc1ccccc1-c1cc(N(C)C)ncn1`: the max response is 20.2%.

For `CCNc1ncc2ncc(=O)n(C3CC3)c2n1`, the max response was 13.3%.

For `COCCn1c(=O)c(-c2cc(F)cc(F)c2)nc2cnc(N3CCOCC3)nc21`, the max response turned out to be 22.1%.

`O=c1c(-c2ccc(F)cc2)nc2cnc(N3CCNCC3)nc2n1Cc1ccc(F)cc1`: the max response was determined as 7.95%.

Consider `COc1ncc2nc(-c3ccc(F)cc3)c(=O)n(C3CC3)c2n1`, for which the max response turned out to be 16.8%.

As for `COc1ccc(-n2c(=O)c(-c3cccs3)nc3cnc(N(C)C)nc32)cc1`, the max response stood at 19%.

Consider `Fc1ccc(Nc2ncncc2-c2ccccc2C(F)(F)F)cc1`, for which the max response is 13%.

As for `CN(C)c1ncnc2ccc(-c3cccnc3)cc12`, the max response is 4.52%.

With `Cc1noc(C)c1-c1ccc2ncnc(N(C)C)c2c1`, the max response was found to be 19%.

Consider `Cn1c(=O)c(-c2ccc(Cl)cc2)nc2cnc(Nc3ccccc3)nc21`, for which the max response worked out at 23.4%.

In the case of `CN1CCN(c2ncc3nc(-c4ccc(Cl)cc4)c(=O)n(Cc4cccs4)c3n2)CC1`, the max response is 19.7%.

With `CN1CCN(c2cc(-c3ccoc3)ncn2)CC1`, the max response is 23%.

On to `COCCNc1nc(-c2ccccc2OC)nc2ccccc12`, for which the max response is 15.3%.

With `CN(Cc1ccco1)c1ncncc1-c1cccc(C#N)c1`, the max response is 14.4%.

Turning to `Cc1nc2cnc(N3CCN(C)CC3)nc2n(CCC#N)c1=O`, the max response came to 7.54%.

Regarding `COc1ccc(Oc2ncc3nc(C)c(=O)n(Cc4cccc(OC)c4)c3n2)cc1`, the max response came to 6.56%.

Consider `COCCn1c(=O)c(-c2ccc(Cl)cc2)nc2cnc(Oc3cccc(Cl)c3)nc21`, for which the max response amounted to 19.3%.

Still in this test, the particulars now being: Drosophila S3 cells, BODIPY lipid droplet/cell ratio, laser cytometry; measured here: lipid channel max response; cells loaded with oleic acid.
On to `Cc1nc2cnc(N3CCOCC3)nc2n(C[C@H]2CCCO2)c1=O`, for which the max response amounted to 13.9%.

In the case of `CN(C)Cc1ccccc1-c1nc(NCc2cccs2)c2ccccc2n1`, the max response was 15.9%.

For `CN(C)c1ncc2nc(-c3ccccc3)c(=O)n(-c3ccccc3)c2n1`, the max response is 15.8%.

With `N#Cc1cccc(-c2nc3cnc(N4CCOCC4)nc3n(C[C@H]3CCCO3)c2=O)c1`, the max response was 11.4%.

`COc1ccc(-c2nc3cnc(Nc4cccc(OC)c4)nc3n(C3CC3)c2=O)cc1`: the max response was 15%.

Regarding `CN(C)c1ncc2nc(-c3cn(C)c4ccccc34)c(=O)n(C[C@H]3CCCO3)c2n1`, the max response came to 8.36%.

Take `CN(C)c1ncc2nc(-c3ccc(F)cc3)c(=O)n(C[C@H]3CCCO3)c2n1`: the max response was 6.86%.

Consider `CN(C)c1ccc(-c2cc(Nc3ccc(F)cc3)ncn2)cc1`, for which the max response is -0.85%.

Consider `COc1ncc2nc(C)c(=O)n(C3CC3)c2n1`, for which the max response came to 29.7%.

On to `CN(C)Cc1ccccc1-c1cc(N(C)Cc2ccco2)ncn1`, for which the max response was 23.3%.

As for `CN(Cc1ccco1)c1ncncc1-c1ccccc1Cl`, the max response was 19.6%.

With `CN1CCN(c2ncc3ncc(=O)n(C[C@H]4CCCO4)c3n2)CC1`, the max response is 13.9%.

With `CN1CCN(c2ncc3nc(-c4cc(F)cc(F)c4)c(=O)n(C4CC4)c3n2)CC1`, the max response was determined as 12.5%.

On to `COCCn1c(=O)c(C)nc2cnc(Oc3ccc(OC)cc3)nc21`, for which the max response came out at 27.3%.

As to `CN(Cc1ccco1)c1ncncc1-c1ccoc1`, the max response amounted to 28.4%.

Regarding `CCNc1ncc2nc(-c3cn(C)c4ccccc34)c(=O)n(Cc3cccc(OC)c3)c2n1`, the max response came out at 16.9%.

Turning to `c1ccc(Nc2cc(-c3ccoc3)ncn2)cc1`, the max response was determined as 22%.

For `Cn1c(=O)c(-c2cccs2)nc2cnc(OCc3ccccc3)nc21`, the max response amounted to 29.6%.

As for `FC(F)(F)c1ccccc1-c1cc(NCc2ccccc2)ncn1`, the max response came to 20.1%.

For `Cc1nc2cnc(N(C)C)nc2n(C[C@H]2CCCO2)c1=O`, the max response is 13.4%.

On to `O=c1c(CCc2ccccc2)nc2cnc(N3CCOCC3)nc2n1Cc1cccs1`, for which the max response was 18.4%.

In the case of `Cn1c(=O)c(-c2cc(F)cc(F)c2)nc2cnc(N3CCOCC3)nc21`, the max response came out at 22.4%.

For the compound `O=c1cnc2cnc(N3CCOCC3)nc2n1CCc1ccccc1`, the max response was found to be 3.8%.

`Cc1ccccc1-c1cc(N(C)C)ncn1`: the max response was 26.4%.

For `CCNc1ncc2ncc(=O)n(C3CC3)c2n1`, the max response worked out at 13.9%.

For `COCCn1c(=O)c(-c2cc(F)cc(F)c2)nc2cnc(N3CCOCC3)nc21`, the max response was determined as 26.7%.

For `O=c1c(-c2ccc(F)cc2)nc2cnc(N3CCNCC3)nc2n1Cc1ccc(F)cc1`, the max response turned out to be 9.79%.

In the case of `COc1ncc2nc(-c3ccc(F)cc3)c(=O)n(C3CC3)c2n1`, the max response was 19.3%.

Take `COc1ccc(-n2c(=O)c(-c3cccs3)nc3cnc(N(C)C)nc32)cc1`: the max response is 25.4%.

For `Fc1ccc(Nc2ncncc2-c2ccccc2C(F)(F)F)cc1`, the max response was 14.7%.

These data come from PubChem BioAssay (NCATS).
